# Source: PubChem BioAssay (Tox21)
# Results filed as inconclusive are left out. Entries that show only a call come without a potency. Activity calls are given as the source filed them. Calls come from the whole dose curve; as a rule, active = well fitted cell-killing curve with a large enough effect in the repeat runs; inconclusive = weak or mixed curves, or effect the other way; inactive = flat fitted curve, though single readings scatter.
# Test: cAMP Responsive Elements (CRE) small molecule agonists, cell-based qHTS assay: qHTS cell viability counter screen (AID 2060914); note: nearly all actives have a fitted effect of over 50% in size
# Settings: CRE-bla HEK293T viability, CellTiter-Glo luminescence, 5 h; series mostly up to 92.4 µM
# Procedure, shortened: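 Cells are seeded and incubated 18 h, treated with compounds in DMSO for 3 h, read for the bla reporter, then given CellTiter-Glo; luminescence is measured after 30 min at room temperature.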
row,SMILES,Potency
1,O=C(c1ccccc1)C1(O)CCCCC1,inactive
2,CNC1(C)C2CCC(C2)C1(C)C (stereo not given),inactive
3,C#CC(C)(O)CC(C)C (stereo not given),inactive
4,CC(=N\O)/C(C)=N/O,inactive
5,NS(=O)(=O)c1cc2c(cc1Cl)NC(CSCc1ccccc1)=NS2(=O)=O,inactive
6,CN(C)C(=O)COC(=O)Cc1ccc(OC(=O)c2ccc(N=C(N)N)cc2)cc1,inactive
7,C[n+]1c2cc(N)ccc2cc2ccc(N)cc21 (tested in a mixture with another compound),inactive
8,C=CCCCCCCCCO,inactive
9,CC(C)OC(=O)CCCCC(=O)OC(C)C,inactive
10,N#CC1(O)CCCCC1,inactive
11,CCN(CC)CCNC(C(=O)OCCC(C)C)c1ccccc1 (stereo not given),inactive
12,c1ccc(Cc2ccccc2)cc1,inactive
13,C=CC(=O)OCCCC,inactive
14,CCN[C@H]1C[C@H](C)S(=O)(=O)c2sc(S(N)(=O)=O)cc21,inactive
15,Nc1nccs1,inactive
16,CC(C)(C)C(=O)CC(=O)C(C)(C)C,inactive
17,C=C(C)[C@@H]1CC=C(C)C(=O)C1,inactive
18,COC(C)=O,inactive
19,CC(C)OC(=O)COc1ccc(Cl)cc1Cl,inactive
20,CCCCCc1ccc(O)cc1,inactive

row,SMILES,Potency
1,Nc1ccc(O)c(C(=O)O)c1,inactive
2,CCCCCc1ccc(Cl)cc1,inactive
3,CCCCCCc1ccc(N)cc1,inactive
4,c1cnc2c(n1)CCCC2,inactive
5,Nc1ccc2cc(S(=O)(=O)O)ccc2c1,inactive
6,Cc1cc(O)ccc1N,inactive
7,O=C1CCCN1C1CCCCC1,inactive
8,c1ccc(CCc2ccccc2)cc1,inactive
9,CC(C)C1OCCN1CCOC(=O)NCCCCCCNC(=O)OCCN1CCOC1C(C)C (stereo not given),inactive
10,O=C(COCCOCCOCC(=O)Nc1c(I)cc(I)c(C(=O)O)c1I)Nc1c(I)cc(I)c(C(=O)O)c1I,inactive
11,Cc1cccc(C(=O)O)c1,inactive
12,CC(=O)CC/C=C(\C)CCC=C(C)C,inactive
13,O=C1c2cccc(O)c2C(=O)c2c(O)cccc21,inactive
14,CCCCCCCCCCCCCCCC/C=C/C1CC(=O)OC1=O (stereo not given),inactive
15,N#Cc1cc(NC(=O)C(=O)O)c(Cl)c(NC(=O)C(=O)O)c1,inactive
16,O=[N+]([O-])c1cc([N+](=O)[O-])c2ccc(S(=O)(=O)O)cc2c1O,inactive
17,O=C(c1ccccc1)C(O)c1ccccc1 (stereo not given),inactive
18,CCC(=O)OCc1ccccc1,inactive
19,C=C(C)C(=O)Nc1ccc(Cl)c(Cl)c1,inactive
20,COC(=O)c1ccc([N+](=O)[O-])cc1,inactive
